Rows were chosen to be rich in hits. Some 4.8% of all compounds tested hit in one or more screens of this group.
D3 antag: qHTS of D3 Dopamine Receptor Antagonist: qHTS. AID 652054, 2013. max response, negative = inhibition, %. 2.5% of 360,000 active. D(3) dopamine receptor (Homo sapiens), P35462. D3R cells, DiscoveRx beta-arrestin luminescence, antagonist mode; hits give low values; in the data active = max response below about -50%; inconclusive = no clear call, values can overlap the other calls; note: % is set by controls: 0 for no effect and ±100 for the full control effect
Target sequence (P35462 whole entry, looked up): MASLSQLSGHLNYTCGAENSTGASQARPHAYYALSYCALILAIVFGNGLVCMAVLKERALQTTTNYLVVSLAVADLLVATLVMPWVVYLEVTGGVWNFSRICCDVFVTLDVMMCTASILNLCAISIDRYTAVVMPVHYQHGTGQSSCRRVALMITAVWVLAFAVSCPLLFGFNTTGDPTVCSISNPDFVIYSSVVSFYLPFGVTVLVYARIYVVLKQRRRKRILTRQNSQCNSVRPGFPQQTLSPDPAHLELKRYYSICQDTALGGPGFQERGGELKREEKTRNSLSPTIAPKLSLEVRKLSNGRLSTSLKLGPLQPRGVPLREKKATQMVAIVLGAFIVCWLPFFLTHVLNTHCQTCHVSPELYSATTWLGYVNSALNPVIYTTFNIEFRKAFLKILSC
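Cells plated overnight at 1500 cells/well, then exposed to library compounds with dopamine controls for 90 minutes at 37 degrees C. DiscoveRx reagent added for 30–60 minutes at room temperature; luminescence read, quantitative HTS format.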
ATXN viability: Viability Counterscreen for Primary qHTS for Inhibitors of ATXN expression. S2 cells (HEK-293 line with an ATXN2-luciferase reporter) viability, CellTiter-Fluor protease fluorescence, 24 h. Potency, µM (series often up to 56.7 µM), hits mostly cytotoxic. 0.49% of 400,000 active. AID 651635, 2014; note: potency is the fitted concentration of half-maximal effect; nearly all actives have a fitted effect of over 40% in size
TGFb SMAD3 inh: qHTS for Inhibitors of TGF-b; Potency, µM (top dose mostly 46.1 µM), for the others: top-dose activity, negative = inhibition, hits mostly inhibitors; 1.2% of 410,000 active; HepG2 CAGA-GFP TGF-b/SMAD3 reporter, GFP fluorescence, 18 h; TGF-beta stimulated, 500 pg/mL final; note: potency is the fitted concentration of half-maximal effect; % is set by controls: 0 for no effect and ±100 for the full control effect; nearly all actives have a fitted effect of over 65% in size
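Using HEPG2 CAGA-GFP reporter cells at 1000 cells/well, we pinned test compounds, stimulated with recombinant TGF-beta (500 pg/mL final) and measured total well GFP after 18 h.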
HepG2 viability: qHTS for Inhibitors of TGF-b: Cytotox Counterscreen. 0.76% of 410,000 active. AID 588856, 2011. HepG2 CAGA-GFP viability, ATP luminescence, 18 h. Potency, µM (titrated, usually from 46.1 µM), inactives show at the highest dose activity change, negative = cytotoxicity, hits mostly cytotoxic; note: potency is the fitted concentration of half-maximal effect
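CellTiter-Glo luminescence gave cytotoxicity after 18 hours at 37 degrees C. The cells were HepG2 CAGA-GFP in 1% FBS DMEM, stimulated with 500 pg/mL TGF-beta after compound addition. %Activity was normalised to no-cell wells (complete cell-killing) and DMSO (no toxicity), and curves were fitted and classified.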
ATXN2 expr inh: Primary qHTS for Inhibitors of ATXN expression; HEK-293 ATXN2-luciferase reporter, luminescence, 24 h; Potency, µM (highest dose often 57 µM), for inactives: at the highest dose activity change, negative = inhibition, usual class: inhibitors; 0.72% of 360,000 active; note: potency is the fitted concentration of half-maximal effect; % is set by controls: 0 for no effect and ±100 for the full control effect; nearly all actives have a fitted effect of over 55% in size
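qHTS (up to 57 uM final) was run with 24 h compound exposure of reporter cells at 37 °C. Each well was multiplexed: SteadyGlo luminescence measured ATXN2-luciferase expression after a fluorogenic Gly-Phe-AFC viability readout (25 uM final).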
D3 ag: qHTS of D3 Dopamine Receptor Agonist: qHTS; D3R DiscoveRx beta-arrestin cells, luminescence, 90 min; max activation, %; 0.58% of 410,000 active; in the data active = max activation above about 30%; note: 0% is about no effect
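Agonist-mode cell screen: cells plated at 1500/well and incubated overnight at 37 °C, then exposed to library compounds for 90 min at 37 °C. Detection reagent was added for 30–60 min at room temperature, and luminescence was read.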
SK-N-SH 3D tox: qHTS of pediatric cancer cell lines to identify multiple opportunities for drug repurposing: Orthogonal 3D viability screen for SK-N-SH cells. AID 1347135, 2019. SK-N-SH 3D spheroid viability, PI/Hoechst imaging, 72 h. 70% of 65 active. shares compounds with ATXN2 expr inh. Potency, µM (doses to about 30.7 µM), usual class: inhibitors
SJGBM2 3D viab: qHTS of pediatric cancer cell lines to identify multiple opportunities for drug repurposing: Orthogonal 3D viability screen for SJ-GBM2 cells; shares compounds with ATXN2 expr inh; SJ-GBM2 3D spheroid viability, PI/Hoechst imaging, 72 h; Potency, µM (top dose mostly 30.7 µM), usual class: inhibitors; 80% of 65 active
Daoy spheroid: qHTS of pediatric cancer cell lines to identify multiple opportunities for drug repurposing: Orthogonal 3D viability screen for Daoy cells. shares compounds with ATXN2 expr inh. AID 1347137, 2019. Daoy 3D spheroid viability, PI/Hoechst imaging, 72 h. Potency, µM (doses to about 30.7 µM), hits mostly inhibitors. 50% of 65 active
TC32 3D casp: qHTS of pediatric cancer cell lines to identify multiple opportunities for drug repurposing: Orthogonal 3D caspase screen for TC32 cells. shares compounds with ATXN2 expr inh. TC32 3D spheroids, caspase-3/7 fluorescence imaging, 24 h. Potency, µM (series often up to 30.7 µM), hits mostly inhibitors. 30% of 65 active. AID 1347138, 2019
TC32 spheroid: qHTS of pediatric cancer cell lines to identify multiple opportunities for drug repurposing: Orthogonal 3D viability screen for TC32 cells | shares compounds with ATXN2 expr inh | 60% of 65 active | AID 1347139, 2019 | Potency, µM (highest dose often 30.7 µM), actives largely listed as inhibitors | TC32 3D spheroid viability, PI/Hoechst imaging, 72 h
MG63 spheroid: qHTS of pediatric cancer cell lines to identify multiple opportunities for drug repurposing: Orthogonal 3D viability screen for MG 63 (6-TG R) cells. shares compounds with ATXN2 expr inh. MG-63 (6-TG R) 3D spheroid viability, PI/Hoechst imaging, 72 h. Potency, µM (titrated, usually from 30.7 µM), actives largely listed as inhibitors. 50% of 65 active. AID 1347140, 2019
RD 3D tox: qHTS of pediatric cancer cell lines to identify multiple opportunities for drug repurposing: Orthogonal 3D viability screen for RD cells; shares compounds with ATXN2 expr inh; RD rhabdomyosarcoma 3D spheroid viability, PI/Hoechst imaging, 72 h; Potency, µM (top dose mostly 30.7 µM), most hits filed as inhibitors; 50% of 65 active
An asterisk follows results filed as active; i = inactive; ? = inconclusive; . = no result shown; [ ] = remark or other dose. Unless noted, calls come from the whole dose curve; as a rule, active = well fitted curve in the direction sought with a large enough effect; inconclusive = small, poorly fitted or top-dose-only effect, or another doubt; inactive = no such curve, though single readings can be large; an effect the other way counts as inactive or inconclusive.

SMILES	D3 antag	ATXN viability	TGFb SMAD3 inh	HepG2 viability	ATXN2 expr inh	D3 ag	others
CCC/C=C/C=C/C(=O)O[C@H]1/C(=C/C(=O)OC)C[C@H]2C[C@H]([C@@H](C)O)OC(=O)C[C@H](O)C[C@@H]3C[C@H](OC(C)=O)C(C)(C)[C@](O)(C[C@@H]4C/C(=C/C(=O)OC)C[C@H](/C=C/C(C)(C)[C@]1(O)O2)O4)O3	.	.	.	.	.	-28
COC(=NC1CCCCC1)C(O)c1c[nH]c2ccccc12 (configuration not stated)	-14	i	-6%	2%	-3%	-2
C[C@@H]1C[C@@H]([C@H](O)CC2CC(=O)NC(=O)C2)C(=O)[C@@H](C)C1	5	?	1µM*	-25%	1.3µM*	7	SK-N-SH 3D tox=?;SJGBM2 3D viab=1µM*;Daoy spheroid=?;TC32 3D casp=i;TC32 spheroid=?;MG63 spheroid=?;RD 3D tox=?
O=C1OC2(c3cc(Br)c(O)cc3Oc3c2cc(Br)c(O)[c]3[Hg])c2ccccc21 (configuration not stated)	.	?	.	.	.	3
C[C@H](N)C(=O)c1ccccc1	.	i	.	.	9%[116 µM]	1
CCN(CC)S(=O)(=O)c1ccc(NN=C(C#N)C#N)cc1	3	?	?	-53%	-24%	10
COc1ccc(-n2nnnc2C(c2ccccc2)N2CCC3(CC2)C(=O)NCN3c2ccccc2)cc1 (configuration not stated)	9	?	?	3%	-38%	-3
Cc1cc(/C=C/c2cccc3sc(C)[n+](CCCCI)c23)ccc1N(CCCl)CCCl	.	.	?	-8%	.	.
O=C(O)C(=O)c1cn(Cc2ccccc2)c2ccc(-c3ccc(OC(F)(F)F)cc3)cc12	.	.	.	.	-7%	.
COc1cc([C@@H]2c3cc4c(cc3[C@H](O)[C@H]3COC(=O)[C@H]23)OCO4)cc(OC)c1OC	-2	?	-37%	-4%	-4%	-27	SK-N-SH 3D tox=0.023µM*;SJGBM2 3D viab=0.036µM*;Daoy spheroid=?;TC32 3D casp=0.057µM*;TC32 spheroid=0.057µM*;MG63 spheroid=?;RD 3D tox=0.046µM*
COc1cccc2c1C(=O)c1c(O)c3c(c(O)c1C2=O)C[C@@](O)(C(=O)CO)C[C@@H]3O[C@H]1C[C@H](N)[C@H](OC2CCCCO2)[C@H](C)O1 (some centres not stated)	.	.	?	-14%	1.5µM*	.	SK-N-SH 3D tox=0.29µM*;SJGBM2 3D viab=0.72µM*;Daoy spheroid=1.4µM*;TC32 3D casp=1.4µM*;TC32 spheroid=1µM*;MG63 spheroid=?;RD 3D tox=?
COP(=O)(/C=C/c1ccccc1)C(O)c1ccc(F)cc1 (configuration not stated)	-20	i	6%	-82%	-12%	-5
Cc1ccc(NC(=O)COC(=O)/C=C/c2ccco2)cc1S(=O)(=O)N(C)C	2	i	?	-7%	1%	7
O=C(C[C@@H]1NCCC[C@H]1O)Cn1cnc2cc(Br)c(Cl)cc2c1=O	.	.	.	.	.	-8
C[N+]1(C)[C@@H]2CC[C@H]1CC(OC(=O)C(c1ccccc1)c1ccccc1)C2 (some centres not stated)	8	i	1%	3%	.	4
CCOc1ccc(N2CC(c3nc4ccccc4n3CCC3CCCCC3)CC2=O)cc1 (configuration not stated)	.	?	-9%	-3%	16%	5
C1CN2CCC1CC2	.	i	.	.	8%	.
CCCCCn1c(=O)c(C(=O)Nc2nc3ccccc3[nH]2)c(O)c2ccccc21	6	i	-11%	-63%	-9%	16
CCCCCCCSc1cc(OC)c(CCNC)cc1OC	-10	?	?	-95%	?	-20
CC(=O)NC1CCSC1=O (configuration not stated)	.	i	.	.	7%	6
CCc1ccccc1NC(=O)C(CC)Oc1ccccc1-c1nnc(-c2ccccc2)o1 (configuration not stated)	.	?	-1%	-3%	?	-21
O=Nc1c(-c2ccccc2)n(O)[n+]([O-])c1-c1ccccc1	-8	?	-8%	-26%	.	-2
C[C@]12Cc3cn[nH]c3C[C@@H]1CC[C@@H]1[C@@H]2CC[C@@]2(C)[C@H]1CC[C@]2(C)O	.	i	.	.	-11%	.
